Screens from PubChem.
Rows were chosen to be rich in hits. Some 6.9% of all compounds tested hit in one or more screens of this group.
MCF10A rerep = induces DNA re-replication in MCF 10a normal breast cells; MCF 10A DNA re-replication, Hoechst nuclear intensity, 48 h; Potency, µM (doses to about 46.1 µM), inactives show at the highest dose activity, positive = re-replication, usual class: activators; actives 2.9% (n = 350,000); AID 624296; also: potency is read from the fitted curve at half-maximal effect; % of control where 0% means no effect; nearly all actives have a fitted effect of over 50% in size
Vif-A3G inh = blocks the Vif interaction with human APOBEC3G; Q9HC16; HeLa A3G-eYFP + Vif (tagged APOBEC3G with the HIV-1 protein that degrades it), YFP fluorescence, overnight; Potency, µM (titrated, usually from 46.1 µM), for inactives: at the highest dose activity, negative = active, actives largely listed as inhibitors; actives 0.076% (n = 410,000); AID 602310; also: potency is read from the fitted curve at half-maximal effect; % is scaled to controls: 0 for no effect and ±100 for the full control effect; nearly all actives have a fitted effect of over 60% in size
Target sequence (Q9HC16 whole entry, looked up): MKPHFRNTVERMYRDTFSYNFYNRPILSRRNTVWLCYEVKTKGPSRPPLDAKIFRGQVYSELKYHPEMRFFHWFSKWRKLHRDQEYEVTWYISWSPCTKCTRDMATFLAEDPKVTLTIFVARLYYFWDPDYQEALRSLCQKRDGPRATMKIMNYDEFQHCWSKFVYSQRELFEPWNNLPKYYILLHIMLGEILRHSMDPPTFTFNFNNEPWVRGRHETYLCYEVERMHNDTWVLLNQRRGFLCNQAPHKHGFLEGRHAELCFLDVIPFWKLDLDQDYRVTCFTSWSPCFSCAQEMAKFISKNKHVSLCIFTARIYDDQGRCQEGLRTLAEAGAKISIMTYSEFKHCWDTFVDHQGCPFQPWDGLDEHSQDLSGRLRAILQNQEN
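Read-out is eYFP fluorescence (Ex 488/Em 500-530) from Vif-expressing HeLa A3G-eYFP cells; more signal means A3G escaped Vif-mediated degradation. Cells plated overnight, compound pinned in, incubated overnight at 37 deg C.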
Giardia killer = Giardia lamblia killing. Giardia lamblia trophozoite viability. activity change, % at 7.66 µM, hits read low. actives 0.15% (n = 340,000). AID 540267; in the data active = activity change below about -80%; inconclusive = between about -30% and that limit;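 also: parasites exposed to compound for two days anaerobically before the ATP read; % is scaled to controls: 0 for no effect and ±100 for the full control effect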
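ATP-content bioluminescence gauges trophozoite survival. Cells (100/well) receive compound and incubate anaerobically for 48 hrs at 37 deg C; detection reagent follows for 15-30 min at room temperature.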
SW480 rereplic = induces DNA re-replication in SW480 colon adenocarcinoma cells; SW480 DNA re-replication, Hoechst DNA content imaging, 48 h; Potency, µM (highest dose often 46.1 µM), for the others: at the top dose re-replication activation, most hits filed as activators; actives 1.8% (n = 340,000); AID 624297; also: potency is read from the fitted curve at half-maximal effect; % of control where 0% means no effect; nearly all actives have a fitted effect of over 55% in size
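Image-based DNA-content assay: after two days of treatment, nuclei were labelled with the DNA dye Hoechst and imaged, and hits were compounds raising the count of nuclei showing high fluorescence intensity.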
Vif-APOBEC3F blk = Vif-A3F binding inhibition | HeLa A3F-eYFP + Vif (tagged APOBEC3F with the HIV-1 protein that degrades it), YFP fluorescence increase | Potency, µM (doses to about 46.1 µM), inactives show at the top dose activity, negative = active | actives 0.2% (n = 390,000); also: potency is read from the fitted curve at half-maximal effect; % of control where 0% means no effect; nearly all actives have a fitted effect of over 65% in size
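HeLa cells stably expressing Vif plus C-terminally eYFP-tagged A3F were seeded, incubated overnight at 37 deg C, dosed with compound, incubated overnight again at 37 deg C. Yellow fluorescence (Ex 488/Em 500-530) reported blocked Vif-mediated A3F-eYFP degradation.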
IL-1B inflam inh = blocks inflammasome-driven IL-1 beta release | actives 4.7% (n = 360,000) | THP-1 LPS/ATP IL-1B secretion, AlphaLISA, 16 h; active compounds read low | activity change, % at 57.5 µM | AID 743279; in the data active = activity change below about -50%; inconclusive = mostly about -30% to -49%; also: % is scaled to controls: 0 for no effect and ±100 for the full control effect
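Secreted IL-1B measured by AlphaLISA bead assay after 16 h compound exposure of THP-1 cells; compounds (final up to 57.5 uM) added 1 h before LPS (250 ng/mL) and ATP (1.25 mM) stimulation; lower signal means less secretion.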
* = called active by the depositor; ? = inconclusive; / = not tested or not shown. Unless noted, calls follow the shape of the dose curve; as a rule, active = well fitted curve in the direction sought with a large enough effect; inconclusive = small, poorly fitted or top-dose-only effect, or another doubt; inactive = no such curve, though single readings can be large; an effect the other way counts as inactive or inconclusive.

SMILES	MCF10A rerep	Vif-A3G inh	Giardia killer	SW480 rereplic	Vif-APOBEC3F blk	IL-1B inflam inh
COC(=O)C1=C(C)N(c2cccc(OC)c2)C(=O)/C1=C\c1ccco1	-3.1%	1.1%	-3.5	-0.9%	0.9%	9.0
CCC(CC)C(=O)Nc1ccc(C(=O)OCc2cc(=O)n3nc(C4CC4)sc3n2)cc1	/	-1.5%	/	/	-5.5%	/
COc1ccc(CNC(=O)CN2C(=O)COc3ccc(S(=O)(=O)N4CCCCCC4)cc32)cc1	/	-8.4%	/	/	14.0%	/
O=C(N/N=C/C(Br)=C/c1ccccc1)c1cnccn1	16.4µM*	?	-1.8	3.26µM*	-1.4%	-98.9*
CCOC(=O)C1CCN(C(=O)CCCNC(=O)Cn2cnc3sc(C)c(C)c3c2=O)CC1	-2.3%	-6.7%	-17.1	-4.6%	-19.5%	-67.6*
CC1CCCCN1S(=O)(=O)c1cnc(Cl)c(Br)c1 (configuration not stated)	4.7%	1.0%	-10.9	17.6%	0.5%	-93.6*
COc1ccc(C)cc1NC(=O)c1nn(-c2ccccc2)cc1OC	23.1µM*	4.6%	1.6	22.4%	3.3%	-87.4*
Fc1ccccc1COc1ccc2ccccc2c1CNc1nn[nH]n1	?	?	5.1	?	-19.9%	26.9
CC(=O)OCC(=O)C1(O)CCC2C3CCC4=CC(=O)CCC4(C)C3(F)C(O)CC21C (configuration not stated)	-1.6%	0.1%	9.0	0.1%	-28.3%	-53.2*
Cc1ccc(-c2nn(-c3ccc(F)cc3)c3c2cnc2cc(F)c(F)cc23)cc1	/	-0.5%	/	/	-1.2%	/
CC1(C)Cc2c(c(N3CCOCC3)nc3snc(Br)c23)CO1	0.4%	0.1%	8.1	0.4%	-1.9%	0.4
Cc1c(C(=O)CN2CCN(c3ccccc3)CC2)c2ccccc2n1C	9.6%	0.2%	-10.0	-8.4%	-5.6%	-5.0
CN(C)/C=C/C(=O)/C=C/c1ccc(Cl)cc1	?	-7.6%	23.5	8.7%	-10.0%	-100.2*
CCN1CCN(C(=O)c2cnn(-c3ccc(F)cc3F)c2C2CCN(C(=O)OC(C)(C)C)CC2)CC1	/	1.6%	/	/	0.5%	/
Cc1ccc(NC(=O)CN(C)C(=O)c2cccnc2Nc2cccc(C(F)(F)F)c2)cc1	?	-27.3%	4.5	?	-22.4%	-78.9*
N=C1SCC(=O)N1c1ncc(Cc2ccccc2Cl)s1	18.4µM*	-0.1%	3.0	?	-9.1%	-102.3*
Cc1cccc(N2CCN(CC(=O)NCc3ccc(Cl)cc3)CC2)c1C	?	0.4%	6.5	?	15.0%	-63.9*
C=CCn1c(SCC(=O)NNC(=O)Nc2ccc(C)cc2)nnc1-c1ccccc1	-1.8%	1.3%	13.8	2.4%	-1.5%	?
CC(C)CC(OC(=O)c1cccs1)C(=O)NCC1CCCO1 (configuration not stated)	0.4%	0.6%	-8.1	-2.9%	-8.9%	7.7
Oc1ccccc1C1C=C(c2ccc3c(c2)OCO3)NC(c2cccc(Cl)c2)N1 (configuration not stated)	/	-9.0%	-3.7	/	/	/
O=c1ccc(/C=C/c2ccccc2)nn1Cc1ccc(F)cc1	?	-13.7%	5.6	3.0%	1.2%	-59.7*
Cc1ccc(Nc2cc(C(=O)NCCCN3CCOCC3)c3ccccc3n2)cc1C	10.3µM*	-1.5%	-1.6	?	-0.7%	4.9
COc1cc2c(cc1OC)CN(C(=S)Nc1ccccc1Cl)CC2	6.6%	3.0%	22.9	16.4%	12.1%	-61.1*
CN(N=O)c1ccc(/C=C/c2ccnc3ccccc23)cc1	/	-0.4%	/	/	/	/
O=S1(=O)CCO[C@H]2CCCC[C@@H]2N1Cc1cccc(F)c1	/	0.4%	/	/	/	/
SMILES	MCF10A rerep	Vif-A3G inh	Giardia killer	SW480 rereplic	Vif-APOBEC3F blk	IL-1B inflam inh
COC(=O)c1cc2c(ccn2-c2ccc(F)cc2)n1Cc1cccc(OC)c1	?	-2.9%	-1.8	?	-3.7%	-15.8
O=C(c1ccccc1)c1cnc(Nc2ccccc2Cl)s1	?	-1.9%	0.8	21.9%	1.7%	-57.8*
CN(C)CCOc1nc(-c2ccccc2)nc2c1oc1ccccc12	?	5.3%	-2.5	?	-5.3%	-99.1*
COc1ccc(OC)c(N(CC(=O)NC2CC3CCC2C3)S(=O)(=O)c2ccccc2)c1 (configuration not stated)	1.3%	3.1%	-5.3	2.6%	-6.2%	-66.6*
COc1ccc(CNc2ccccc2C(=O)NCc2ccccc2)cc1COc1ccc(NC(C)=O)cc1	/	/	8.8	/	/	/
COc1ccc(-n2c(O)c(/C=N/NS(=O)(=O)c3ccc(C)c([N+](=O)[O-])c3)c3ccccc3c2=O)cc1OC	?	3.55µM*	4.2	17.9%	12.6µM*	-3.4
COc1ccc(C(=O)CC(=O)c2ccc(OC)cc2)cc1	4.3%	0.7%	-6.6	1.4%	-5.3%	-3.6
CCCCN(CCCC)CC(O)COc1ccccc1C(=O)Nc1ccccc1 (configuration not stated)	6.1%	1.0%	3.9	3.6%	-5.9%	-95.7*
CCS(=O)(=O)N1CCc2cc(C(=O)N3CCN(c4cccc(C(F)(F)F)c4)CC3)ccc21	/	12.6µM*	/	/	-6.2%	/
N#Cc1c(N)n(C2CCCCC2)c2nc3ccccc3nc12	1.03µM*	-14.9%	-13.7	8.2µM*	-9.7%	-18.6
CN(C)c1ccc(C(=C2c3ccccc3-c3ccccc32)c2ccc(N(C)C)cc2)cc1	/	1.3%	/	/	/	/
Cc1cc(C)n2nc(CC#N)c(C#N)c2n1	0.9%	-4.5%	3.6	1.6%	-16.8%	15.6
CCOc1ccc(CN2C(=O)c3ccccc3Sc3ccc(C(=O)NCCCN4CCOCC4)cc32)cc1	20.6µM*	?	-5.7	?	-24.7%	-10.7
CCOc1ccc(CNC(=O)c2cc3c(s2)-c2ccccc2OC3)cc1	/	-3.0%	/	/	-0.4%	/
Cc1ccc(-n2c3c(cc(C(=O)Nc4ccccc4C(N)=O)c2=O)C(=O)CC(C)(C)C3)cc1	/	-2.0%	/	/	-0.5%	/
C=C1C(=O)c2sccc2C(c2ccc(OC)c(OC)c2)C1COC(C)=O (configuration not stated)	17.6%	?	35.9	?	19.3%	-101.2*
COc1ccc(NC(=O)CSc2nc3nc(-c4cccs4)cc(C(F)(F)F)c3c(=O)[nH]2)c(OC)c1	?	-5.3%	-4.1	-81.8%	0.0%	18.2
CCN(CC(=O)Nc1ccc2c(c1)OCCO2)S(=O)(=O)c1cccs1	16.4µM*	0.5%	0.9	-2.4%	5.7%	5.3
Nc1nc(/C=C/c2cccnc2)nc(-c2ccccc2O)n1	?	-9.5%	1.9	18.5%	3.2%	-60.1*
Cc1ccc(C(O)(C(=O)NN(C(=O)c2ccccc2)c2ccccc2)c2ccc(C)cc2)cc1	13.6%	-2.3%	6.0	?	1.3%	4.0
